The record followed here is PubChem BioAssay (Tox21).

In test [1] the target is Thyrotropin receptor (Homo sapiens) (UniProt P16473). Briefly: qHTS assay to identify small molecule agonists of the thyroid stimulating hormone receptor (TSHR) signaling pathway (AID 1224843; calls by dose curve; note: nearly all actives have a fitted effect of over 45% in size). The essentials: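 Using 15 concentrations per compound in triplicate, cAMP production was monitored in TSHR-HEK293 cells after 30 min compound incubation at RT; HTRF reagents followed, with fluorescence intensity recorded after 1 h.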
(In general: Quantitative high-throughput screening tests each substance at several concentrations.)

Test [2] can be described thus: qHTS assay to identify small molecule agonists of the hypoxia (HIF-1) signaling pathway - cell viability counter screen (AID 1224844; calls by dose curve; note: nearly all actives have a fitted effect of over 50% in size). The essentials:
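Viability counter screen: HRE-bla ME-180 cells plated 5 hrs before compound addition, treated 17 hrs at 37C and 5% CO2, then CellTiter-Glo added after the FRET reporter read; luminescence after 30 min.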

A short description of test [3]: qHTS assay to identify small molecule agonists of H2AX (AID 1224845; active = well fitted activation curve with a large enough effect in the signal ratio in the repeat runs, not every such curve was filed as active; the % refers to the signal ratio). The method in brief: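 Wild-type CHO-K1 cells plated overnight, then exposed 3 hr at 37C to compounds at 15 concentrations (0.76% DMSO). Lysed, then HTRF anti-pH2AX(S139)-cryptate/anti-H2AX-d2 detection after 24 hr at room temperature; emissions 665 and 620 nm.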
A short description of test [4]: qHTS assay to identify small molecule agonists of the hypoxia (HIF-1) signaling pathway (AID 1224846; active = well fitted activation curve with a large enough effect in the signal ratio in the repeat runs, not every such curve was filed as active; the % refers to the signal ratio). The essentials:
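Agonist mode reporter screen. ME-180 cells stably expressing bla under HRE control received test compounds in DMSO for 17 hrs (37C, 5% CO2), and beta-lactamase activity was then detected with the CCF4-AM FRET substrate.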

The nature of test [5]: qHTS assay to identify small molecule agonists of H2AX - cell viability counter screen (AID 1224847; calls by dose curve; note: top concentration of the series differs between compounds; nearly all actives have a fitted effect of over 30% in size). The method in brief:
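CHO-K1 cells plated overnight at 37C, then exposed 3 h at 37C to compounds at 15 concentrations (0.76% DMSO final). Viability by CellTiter-Glo luminescence after 30 min at room temperature.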

Test [6] is described as follows: qHTS RealTime-Glo MT Cell Viability Assay in HepG2 cells - 24 hour (AID 1224867). Note: nearly all actives have a fitted effect of over 50% in size. The essentials:
(§1)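 Cell number in HepG2 cultures estimated from NanoLuc luminescence generated by metabolic reduction of a prosubstrate by living cells. The homogeneous, nonlytic format allowed repeated reads at 0, 8, 16, 24, 32 and 40 h of compound exposure.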

Test [7] can be described thus: qHTS RealTime-Glo MT Cell Viability Assay in HEK293 cells - 32 hour (AID 1224868). Note: top concentration of the series differs between compounds; nearly all actives have a fitted effect of over 50% in size. The method in brief: (§2)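 Homogeneous bioluminescent viability format in HEK293 cells (600 cells/well). Following 5 h at 37 C/5% CO2, 23 nL compound was pintooled; the signal was measured repeatedly during 40 h incubation.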
A short description of test [8]: A CellTox Green Cytotoxicity Assay to monitor cytotoxicity in HEK293 cells - 0 hour (AID 1224869). Note: nearly all actives have a fitted effect of over 50% in size. The method in brief: (§3)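 Dead-cell fluorescence measured kinetically: asymmetric cyanine dye, HEK293, 600 cells/well, 5 h settle, 23 nL cpd/DMSO, 37 C, reads 0–40 h every 8 h.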
Test [9] can be described thus: qHTS RealTime-Glo MT Cell Viability Assay in HepG2 cells - 40 hour (AID 1224870). Note: nearly all actives have a fitted effect of over 50% in size. The essentials: (§4)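 HepG2 cells mixed with RealTime-Glo MT reagents (NanoLuc plus cell-permeant prosubstrate) were seeded at 600 cells/well, incubated 5 h at 37 C/5% CO2, then pinned with compounds in DMSO; nonlytic luminescence tracked viability during 40 h treatment.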
A short description of test [10]: A CellTox Green Cytotoxicity Assay to monitor cytotoxicity in HEK293 cells - 40 hour (AID 1224871). Note: nearly all actives have a fitted effect of over 45% in size. The essentials:
as §3

A short description of test [11]: qHTS RealTime-Glo MT Cell Viability Assay in HEK293 cells - 16 hour (AID 1224872). The essentials: as §2
Test [12] can be described thus: qHTS RealTime-Glo MT Cell Viability Assay in HepG2 cells - 8 hour (AID 1224873). Note: nearly all actives have a fitted effect of over 55% in size. The essentials: as §4
The nature of test [13]: qHTS RealTime-Glo MT Cell Viability Assay in HEK293 cells - 40 hour (AID 1224874). Note: nearly all actives have a fitted effect of over 50% in size. The settings on record: RealTime-Glo luminescence; max response: stronger effect = lower value. The method in brief:
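600 HEK293 cells per well, dispensed already mixed with RealTime-Glo MT reagents. Compound dosing came 5 h later. The same wells were read for luminescence at 0, 8, 16, 24, 32 and 40 h of exposure at 37 C.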

Test [14] can be described thus: A CellTox Green Cytotoxicity Assay to monitor cytotoxicity in HEK293 cells - 24 hour (AID 1224875). Note: nearly all actives have a fitted effect of over 45% in size. The essentials:
as §3

Test [15] in a line: A CellTox Green Cytotoxicity Assay to monitor cytotoxicity in HepG2 cells - 16 hour (AID 1224876). Note: nearly all actives have a fitted effect of over 45% in size. The essentials:
(§5)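 First, HepG2 cells (600/well) mixed with reagent were plated; second, after 5 h at 37 C they received compounds via pintool; third, fluorescence was measured at 0 h through 40 h at 8 h intervals.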

The nature of test [16]: qHTS RealTime-Glo MT Cell Viability Assay in HepG2 cells - 32 hour (AID 1224877). Note: nearly all actives have a fitted effect of over 55% in size. The method in brief: as §1
Test [17] is described as follows: A CellTox Green Cytotoxicity Assay to monitor cytotoxicity in HepG2 cells - 24 hour (AID 1224878). Note: nearly all actives have a fitted effect of over 45% in size. The method in brief:
as §5

Test [18] can be described thus: A CellTox Green Cytotoxicity Assay to monitor cytotoxicity in HepG2 cells - 40 hour (AID 1224879). Note: nearly all actives have a fitted effect of over 40% in size. The essentials:
as §5

A short description of test [19]: qHTS assay to identify small molecule antagonists of the estrogen related receptor (ERR) signaling pathway from Tox21 library (AID 1224848). Note: nearly all actives have a fitted effect of over 50% in size. Note: potency is the fitted concentration of half-maximal effect. The method in brief: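 Tox21 10K compounds in DMSO tested for ERR pathway antagonism in NTP's ERR cell line; 18 h, 37 C exposure; ONE-Glo luminescence.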
Test [20] in a line: qHTS assay to identify small molecule agonists of the estrogen related receptor (ERR) signaling pathway from Tox21 library (AID 1224849; calls by dose curve; note: nearly all actives have a fitted effect of over 15% in size). The settings on record: ERR reporter cell line, ONE-Glo luciferase, 18 h. The method in brief:
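Quantitative HTS in agonist format: NTP ERR cell line, compounds transferred in DMSO after 6 h plating, 18 h incubation at 37 C, ONE-Glo luminescence endpoint.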

Values joined by “and” are separate entries in the source; they are usually repeats but may differ in a detail not shown here. Equal entries are not always repeated. Records with an inconclusive call do not appear. Some structures have more than one record in an assay (separate samples or runs), and their calls can disagree. Active and inactive are the calls of the source. Unless noted, calls come from the whole dose curve; as a rule, active = well fitted curve in the direction sought with a large enough effect in the repeat runs; inconclusive = weak or mixed curves; inactive = no such curve, though single readings can be large; an effect the other way counts as inactive or inconclusive.
% is set by controls: 0 for no effect and ±100 for the full control effect.

Chain of Thyrotropin receptor (Homo sapiens) (P16473 whole entry, looked up): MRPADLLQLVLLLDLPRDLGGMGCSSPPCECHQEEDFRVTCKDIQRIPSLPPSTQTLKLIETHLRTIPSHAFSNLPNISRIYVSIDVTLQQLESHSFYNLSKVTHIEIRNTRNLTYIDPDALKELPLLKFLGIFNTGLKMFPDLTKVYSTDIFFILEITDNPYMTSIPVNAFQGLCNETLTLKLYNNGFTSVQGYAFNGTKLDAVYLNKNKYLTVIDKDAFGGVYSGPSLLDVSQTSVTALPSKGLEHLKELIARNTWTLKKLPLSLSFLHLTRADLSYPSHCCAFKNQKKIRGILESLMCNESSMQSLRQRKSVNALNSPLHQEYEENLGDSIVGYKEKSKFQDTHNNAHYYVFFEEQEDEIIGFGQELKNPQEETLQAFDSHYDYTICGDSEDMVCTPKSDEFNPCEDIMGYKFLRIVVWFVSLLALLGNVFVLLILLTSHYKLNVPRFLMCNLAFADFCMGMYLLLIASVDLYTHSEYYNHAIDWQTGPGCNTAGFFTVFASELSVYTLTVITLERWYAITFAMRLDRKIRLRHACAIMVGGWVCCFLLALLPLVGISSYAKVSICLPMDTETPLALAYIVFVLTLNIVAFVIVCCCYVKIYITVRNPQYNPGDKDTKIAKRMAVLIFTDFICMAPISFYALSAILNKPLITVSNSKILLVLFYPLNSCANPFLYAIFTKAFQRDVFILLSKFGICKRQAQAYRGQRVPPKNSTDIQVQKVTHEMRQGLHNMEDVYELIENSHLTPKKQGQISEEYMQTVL

On to `Cc1noc(NS(=O)(=O)c2ccc(N)cc2)c1C`, for which the call in test [1], in test [3], in test [4], in test [5], in test [8] and in test [12] was inactive. Further, the Potency result in test [2], in test [6], in test [7], in [9], in test [10] and in test [11] was “inactive” throughout. The Potency entry in [14], in test [15], in test [16], in test [17] and in test [18] was “inactive” each time. In addition, the max response in [13] is 3.99% (inactive) and 6.51% (inactive) and 6.27% (inactive).

Consider `NC(N)=O`, for which the compound was called inactive in test [1], in [3], in test [4], in test [5], in test [8] and in [12]. Besides, the Potency entry in [2], in test [6], in test [7], in test [9], in test [11] and in [14] was “inactive” throughout. Further, the Potency result in test [15], in test [16], in test [17] and in test [18] was “inactive” throughout.

For the compound `CCCCC(CC)COC(=O)/C=C/c1ccc(OC)cc1` (centres undefined), the compound was called inactive in [1], in [3], in [4], in [5], in test [8] and in test [12]. The Potency result in [2], in [19], in test [6], in test [7], in test [9] and in test [11] was “inactive” throughout. Besides, the Potency result in test [14], in test [15], in test [16], in [17] and in test [18] was “inactive” in each case. Moreover, the activity change, positive = activation in [20] (at 42.5 µM (top of the series)) was -9.11% (inactive); in [20] (at 92.4 µM (top of the series)), 7.09% (inactive) and -5.92% (inactive).

For `CCCCC1C(=O)N(c2ccccc2)N(c2ccccc2)C1=O`, the compound was called inactive in test [1], in [3], in test [4], in [5], in test [8] and in [12]. Also, the Potency entry in [2], in [6], in [7], in test [9], in test [11] and in [14] was “inactive” each time. For the same compound, the Potency result in test [15], in [16], in test [17] and in test [18] was “inactive” in each case. The Potency in test [19] is 61.1 µM (active) and inactive. Besides, the activity change, positive = activation was 2.49% (inactive) in test [20] (at 42.5 µM (top of the series)); -34.5% (inactive) and -44.9% (inactive) in [20] (at 92.4 µM (top of the series)). In test [13], the max response was -7.32% (inactive) and -1.19% (inactive) and 8.39% (inactive).

Take `O=c1cc[nH]c(=S)[nH]1`: the result in test [1], in test [3], in test [4], in test [5], in test [8] and in [12] was inactive. Moreover, the Potency result in [2], in [19], in test [6], in [7], in test [9] and in test [11] was “inactive” in each case. The Potency result in [14], in [15], in test [16], in test [17] and in [18] was “inactive” each time. In addition, the activity change, positive = activation in [20] (at 42.5 µM (top of the series)) was 7.5% (inactive); in [20] (at 92.4 µM (top of the series)) it was 16.5% (inactive) and 3.21% (inactive).

Take `C/C=C/c1ccc(OC)cc1`: the result in test [1], in test [3], in test [4], in [5], in test [8] and in test [12] was inactive. Further, the Potency entry in test [2], in test [6], in [7], in [9], in test [11] and in test [14] was “inactive” each time. Also, the Potency result in [15], in test [16], in test [17] and in [18] was “inactive” in each case. Besides, the max response in test [13] is -0.468% (inactive) [middle of 4 runs].
